According to PubChem BioAssay AID372 (MTDP, 2006):
About 770 (0.77%) of roughly 100,000 compounds were called active. Only a selection was taken, and actives are over-represented in it overall. A number with no mark means an inactive call. No stated cut-off is given here; in the data, active means inhibition above about 50%; inactive means the rest.

Each compound was assayed against Gag-Pol polyprotein (Human immunodeficiency virus type 1 group M subtype B (isolate HXB2)) (UniProt P04585) (assay: RNase H inhibition, HIV 1 Gag Pol polyprotein, FRET biochemical assay, screening (AID 372)). Settings: HIV-1 RT RNase H, FRET RNA/DNA substrate fluorescence; at 10 µM; hits give high values.

Structure (SMILES) | inhibition
O=C1NC(=S)S/C1=C\c1cn(Cc2ccc(Cl)cc2)c2ccccc12 | 31%
O=C(NN=C1CCCCC1)C(=O)Nc1ccc(F)cc1 | 8%
CC(=O)Oc1ccc(-c2cccc(C(=O)OC(C)C)c2)cc1 | 9%
C=CCc1cccc(/C=N/c2nc3ccccc3n2CCC)c1O | 17%
O=C(CN(c1cccc(Cl)c1)S(=O)(=O)c1ccccc1)N1CCN(Cc2ccccc2)CC1 | 14%
CCc1ncc(C(O)c2ccccc2OC)n1C (configuration not stated) | 5%
COc1ccc(-c2nc3cc(NC(=O)c4ccc(C)c([N+](=O)[O-])c4)ccc3o2)cc1 | 61% (active)
S=c1[nH]c2ccccc2n1CCOc1ccccc1 | 30%
COC(=O)CCc1cc(C(C)(C)C)c(O)c(C(C)(C)C)c1 | 0%
Cc1ccc(-n2nc3cc(C)c(NC(=O)c4ccc(Cl)cc4Cl)cc3n2)cc1 | 1%
O=C1NC(=S)S/C1=C\c1cccc(OS(=O)(=O)c2ccc([N+](=O)[O-])cc2)c1 | 57% (active)
CCc1ccccc1N1C(=O)/C(=C/c2ccc(N3CCCCC3)o2)C(=O)NC1=S | 19%
Cc1ccc([N+](=O)[O-])cc1S(=O)(=O)n1cnc2ccccc21 | 22%
O=C(/C=C/c1cccs1)c1ccc(C(=O)/C=C/c2cccs2)cc1 | 13%
COc1ccc(-c2ccc(/C=N/n3cnnc3)o2)c([N+](=O)[O-])c1 | 14%
O=S(=O)(Nc1cccc(F)c1)c1ccc2ccccc2c1 | 27%
Clc1cccc(Cl)c1OCCN1CCCC1 | 56% (active)
CCOC(=O)c1sc(NC(=O)c2cc(Cl)ccc2OC)c(C(N)=O)c1C | 2%
CN(c1ccc(C(=O)Nc2ccccc2F)cc1)S(=O)(=O)c1ccccc1 | 9%
O=C(NC(=S)Nc1cccc(NC(=O)c2ccc(Cl)cc2Cl)c1)c1ccco1 | 11%
Clc1cccc(OCCCCN2CCOCC2)c1Cl | 55% (active)
CC1=NN(c2cccc(C(=O)O)c2)C(=O)/C1=C\c1ccc(-c2ccc([N+](=O)[O-])cc2)o1 | 7%
Cc1ccc(NCC(=O)N/N=C\c2ccccc2OCC(=O)O)cc1 | 7%

Structure (SMILES) | inhibition
Cc1ccccc1N1C(=O)c2ccc(-c3nc4ccccc4c(=O)o3)cc2C1=O | 2%
N#Cc1ccc(C=Nc2cc(Cl)cc(Cl)c2)cc1 | 11%
O=C1NC(=O)C(=Cc2cn(-c3ccccc3)nc2-c2ccc(Cl)cc2)C(=O)N1 | 41%
COc1ccc(-n2sc3c(c2=S)-c2ccc(OC)cc2NC3(C)C)cc1 | 15%
O=C(COC(=O)c1ccc2c(c1)OCCO2)c1ccc(-c2ccccc2)cc1 | 14%
COc1ccc(Cl)cc1NC(=O)c1cc(-c2ccccc2)nc2ccccc12 | 0%
CCOc1ccc(C(=O)NC(=S)Nc2ccccn2)cc1Cl | 12%
O=C(N/N=C/c1ccc(/C=N/NC(=O)c2ccc([N+](=O)[O-])cc2)cc1)c1ccc([N+](=O)[O-])cc1 | 0%
N#Cc1cc2c(N)c(C(=O)c3ccccc3)sc2nc1N | 8%
C=CCN1C(=O)C(Cc2ccc(F)cc2)S/C1=N\N=C\c1ccco1 (configuration not stated) | 3%
Cc1c(NC(=O)COc2ccc(Cl)cc2Cl)cccc1-c1nc2cc(Cl)ccc2o1 | 54% (active)
O=C1NC(=S)S/C1=C/c1cccc(OCc2ccccc2)c1 | 29%
Cc1cccc(NC(=O)c2cc(Cl)ccc2Cl)n1 | 54% (active)
O=C1NC(=S)N/C1=C\c1ccc(-c2cccc([N+](=O)[O-])c2)o1 | 14%
Cc1ccc(OCCCCNC(C)(C)C)c(C)c1 | 2%
O=C(O)c1ccc(/C=N/Nc2ccc([N+](=O)[O-])cc2)cc1 | 10%
O=C(Nc1ncc(S(=O)(=O)c2ccc([N+](=O)[O-])cc2)s1)c1ccccc1Cl | 54% (active)
O=C(Nc1ccc(Cl)cc1Cl)c1ccc(-c2ccccc2)cc1 | 0%
Cc1ccc(/C=C/C(=O)NC(=S)Nc2ccc(S(=O)(=O)N=C(N)N)cc2)cc1 | 63% (active)
O=C(N=NC(=O)c1ccccc1O)c1ccc(-n2c(O)c3ccccc3c2O)cc1 | 8%
O=C1C(=O)N(c2ccccc2)C(c2ccc([N+](=O)[O-])cc2)/C1=C(/O)c1ccccn1 (configuration not stated) | 0%
Cc1ccc2nc(-c3ccc(C)c(NC(=O)/C=C/c4cccc([N+](=O)[O-])c4)c3)oc2c1 | 40%
O=C(CSc1nc2ccccc2s1)Nc1ccc(F)c(Cl)c1 | 23%

Structure (SMILES) | inhibition
C#CCSc1nncn1C(=O)/C=C/c1ccco1 | 19%
CCOc1ccc(NC(=O)c2c(N)sc(-c3ccccc3)c2C)cc1 | 23%
O=C(N/N=C/c1ccc(OC(=O)c2ccc(Br)cc2)cc1)c1cccc([N+](=O)[O-])c1 | 50% (active)
COc1ccc(C(=O)NC(=S)Nc2ccc3oc(-c4cccc(F)c4)nc3c2)cc1[N+](=O)[O-] | 41%
COc1ccc(Br)cc1C(=O)NC(=S)Nc1ccc(Cl)cn1 | 53% (active)
Cc1cccc(N2C(=O)c3ccc(-c4nc5ccccc5c(=O)o4)cc3C2=O)c1 | 37%
CCOC(=O)C1=C(C)N=c2s/c(=C\c3ccc(-c4cc(C)c(C)c([N+](=O)[O-])c4)o3)c(=O)n2C1c1ccc(Cl)cc1 (configuration not stated) | 37%
CC(=O)Nc1ccc(NC(=S)NC(=O)c2cccc(Br)c2)cc1 | 0%
O=C(N/N=C/c1ccc(O)cc1O)c1cc(Br)cc(Br)c1O | 12%
O=C1c2cccc3ccc(Cl)c(c23)C(=O)N1O | 90% (active)
C=CCN1C(=O)/C(=C2\SC(=S)N(Cc3ccccc3)C2=O)c2ccccc21 | 33%
COc1ccc(OC)c(/C=N/NC(=O)CSc2nc3ccccc3n2C)c1 | 20%
C/C(=C\c1cccc2ccccc12)[N+](=O)[O-] | 53% (active)
Cc1ccccc1/C=N/NC(=O)c1cc(O)cc(O)c1 | 2%
Cc1ccc(-c2cc(C(F)(F)F)n3nc(C(N)=O)c(Cl)c3n2)cc1 | 11%
Cc1cc(C)c2oc(-c3ccc(C)c(NC(=O)COc4cccc(C)c4C)c3)nc2c1 | 0%
O=C(Cc1ccccc1Cl)c1ccc(O)cc1O | 7%
O=C1NC(=S)S/C1=C\c1ccc(OS(=O)(=O)c2cccc([N+](=O)[O-])c2)cc1 | 31%
CCc1nn(-c2ccccc2)c2nc(-c3ccccc3C)c3cc(OC)c(OC)cc3c12 | 13%
CCOc1ccccc1N=C1C(=O)Nc2ccc([N+](=O)[O-])cc21 | 2%
Cc1cc(C)cc(NC(=O)Cc2ccccc2)c1 | 3%
